Structures are written as SMILES. Inconclusive results are not listed. Entries that show only a call come without a potency. Active and inactive are the calls of the source. Calls come from the whole dose curve; as a rule, active = well fitted inhibition curve with a large enough effect; inconclusive = small, poorly fitted or top-dose-only effect; inactive = flat fitted curve, though single readings scatter.

Among the data in PubChem BioAssay (NCATS) are Potency values, retold here.

Chain of Glutathione peroxidase 1 (Homo sapiens) (P07203 whole entry, looked up): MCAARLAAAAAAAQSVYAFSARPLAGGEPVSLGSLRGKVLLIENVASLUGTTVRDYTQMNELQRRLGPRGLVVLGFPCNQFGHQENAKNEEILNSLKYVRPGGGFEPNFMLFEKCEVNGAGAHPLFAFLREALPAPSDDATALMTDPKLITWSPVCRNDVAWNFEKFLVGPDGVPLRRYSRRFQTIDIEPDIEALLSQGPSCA

The assay addresses Glutathione peroxidase 1 (Homo sapiens) (UniProt P07203). As to the kind of experiment: Primary qHTS Assay for Inhibitors of Recombinant Selenoprotein Glutathione Peroxidase 1 (GPX1) (AID 1845191). Note: nearly all actives have a fitted effect of over 65% in size. To be noted: recombinant GPX1, GR-coupled NADPH fluorescence, 15 min; series mostly up to 27.7 µM. In short, it runs like this: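 NADPH consumption tracked by fluorescence at 340/450 nm between t=0 and t=15 min, room temperature. Final mix: 10 nM GPX1, 100 nM glutathione reductase, 1 mM GSH, 0.5 mM NADPH, 0.5 mM cumene hydroperoxide, 0.01% BSA; 30 min compound–enzyme preincubation.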
On to `C[C@@H]1O[C@@H](O[C@H]2[C@H](O)[C@@H](O)[C@H](OC(=O)[C@]34CCC(C)(C)C[C@H]3C3=CCC5[C@@]6(C)CC[C@H](O[C@@H]7O[C@H](C(=O)O)[C@@H](O)[C@H](O)[C@H]7O)C(C)(C)C6CC[C@@]5(C)[C@]3(C)CC4)O[C@@H]2CO)[C@H](O)[C@H](O)[C@H]1O` (some centres undefined), for which the Potency result is “inactive”.

With `O=C(OC[C@H]1O[C@@H](Oc2ccccc2CO)[C@H](O)[C@@H](O)[C@@H]1O)c1ccccc1`, the Potency result is “inactive”.

Consider `COc1cc(O)cc2c1C(=O)OC(C)C2` (centres undefined), for which the Potency entry is “inactive”. In the case of `O=C(/C=C/C=C/c1ccc2c(c1)OCO2)N1CCCCC1` it was “inactive”; in that of `COC(=O)C1=COC(O[C@@H]2O[C@H](CO)[C@@H](O)[C@H](O)[C@H]2O)/C(=C\COC(=O)/C=C/c2ccccc2)C1CC(=O)OCCc1ccc(O)cc1` (some centres undefined), “inactive”. In the case of `CC1=C2CC3C(CCC3(C)O)C(C)(O)CC2OC1=O` (centres undefined) it was “inactive”. As to `CC1=C(CO)CC(C(C)C2CCC3C4CC=C5CC(OC6OC(COC7OC(CO)C(O)C(O)C7O)C(O)C(O)C6O)CC(O)C5(C)C4CCC23C)OC1=O` (centres undefined), the Potency result is “inactive”. The value for `C/C(=C\CO)CC/C=C(\C)C(=O)O[C@@H]1O[C@H](CO)[C@@H](O)[C@H](O)[C@H]1O` was “inactive”; that for `C[C@@H]1CCC2C(C)(C)[C@H](O)[C@H](O)C[C@]2(C)[C@@]12Cc1c(O)cc3c(c1O2)CN(CCCC(=O)O)C3=O` (some centres undefined) was “inactive”. The value for `CC(=O)O[C@@H]1C(=O)C(C)=C(CCC(C)CC(=O)O)[C@@]2(C)CCCC(C)(C)C12` (some centres undefined) was “inactive”; that for `COc1cc(C(=O)OCC2=CCC3C(C(=O)O)=COC(O[C@@H]4O[C@H](CO)[C@@H](O)[C@H](O)[C@H]4O)C23)ccc1O` (some centres undefined) was “inactive”; that for `O=C(/C=C/N1C[C@@H]2C[C@@H]1CN2c1ccccn1)c1ccccc1O` was “inactive”. In the case of `CC1OC(O[C@@H]2[C@H](O)[C@@H](OC3OC(CO)C(O)C(O)C3O)[C@H](OC(=O)[C@]34CCC(C)(C)C[C@H]3C3=CCC5[C@@]6(C)CC[C@H](O[C@@H]7O[C@H](C(=O)O)[C@@H](O)[C@H](O[C@@H]8OC[C@@H](O)[C@H](O)[C@H]8O)[C@H]7O[C@@H]7O[C@H](CO)[C@H](O)[C@H](O)[C@H]7O)[C@@](C)(C=O)C6CC[C@@]5(C)[C@]3(C)C[C@H]4O)O[C@@H]2C)C(O)C(O)C1OC1OCC(O)C(O)C1O` (some centres undefined) it was “inactive”; in that of `CC(=O)O[C@H]1[C@H](O[C@H]2CC[C@]34C[C@]35CC[C@]3(C)[C@@H]([C@@]6(C)CC[C@@H](C(C)(C)O)O6)[C@@H](O)C[C@@]3(C)[C@@H]5C[C@H](O[C@@H]3O[C@H](CO)[C@@H](O)[C@H](O)[C@H]3O)[C@H]4C2(C)C)OC[C@@H](OC(C)=O)[C@@H]1O`, “inactive”; in that of `CC(C)N(CCCNC(=O)Nc1ccc(C(C)(C)C)cc1)C[C@H]1O[C@@H](n2ccc3c(N)ncnc32)[C@H](O)[C@@H]1O`, “inactive”.

As to `O=C(/C=C/c1ccc(O)c(O)c1)O[C@H]1[C@@H]2C=CO[C@@H](O[C@@H]3O[C@H](CO)[C@@H](O)[C@H](O)[C@H]3O)[C@@H]2[C@@]2(CO)O[C@@H]12`, the Potency entry was “inactive”. The value for `CC1(C)CCC2(C(=O)O)C(O)CC3(C)C(=CCC4C5(C)CCC(OC6OC(CO)C(O)C(O)C6OC6OC(CO)C(O)C(O)C6OC6OCC(O)(CO)C6O)C(C)(C)C5CCC43C)C2C1` (centres undefined) was “inactive”; that for `CC1=C[C@H]2[C@@H](CC1=O)[C@H](C)C[C@H](O)[C@H]2C(C)C` was “inactive”.

Take `Cc1ccccc1NC(=O)Nc1ccc(CN2C(=O)N([C@@H](CC(C)C)C(=O)N[C@@H](CC(=O)O)c3ccccc3)C(=O)C2(C)C)cc1`: the Potency result was “inactive”. `CC1CCCCCCCc2cc(O)cc(O)c2C(=O)O1` (centres undefined): the Potency entry is “inactive”.

In the case of `C=C1CCC2C(C)(C)CC(O)CC2(C)C1CCC(C)CC(=O)O` (centres undefined), the Potency entry was “inactive”. The value for `C[C@@H](NC(=O)c1cc(C(=O)N[C@@H](Cc2ccccc2)[C@H](O)CNC2CC2)cc(N(C)S(C)(=O)=O)c1)c1ccccc1` was “inactive”.

`C=CC1(C)CC2CCC3C(C)(C(=O)O)CCCC3(C)C2=CC1=O` (centres undefined): the Potency entry was “inactive”. The value for `CC1(C)OC(=O)C=C[C@@]2(C)C1CC(=O)[C@]1(C)C2CC[C@@]2(C)[C@H](c3ccoc3)OC(=O)[C@H]3O[C@]321` (some centres undefined) was “inactive”; that for `COc1cc(O)cc(C)c1C(=O)OC1C(CO)OC(n2ccc(=O)[nH]c2=O)C1OC(C)=O` (centres undefined) was “inactive”. In the case of `CC1=CC(=O)CC(C)(C)C1CO[C@@H]1O[C@H](CO)[C@@H](O)[C@H](O)[C@H]1O` (some centres undefined) it was “inactive”. The value for `C=C1CCC2[C@@](C)(C(=O)O)CCC[C@@]2(C)[C@@H]1CCc1ccoc1` (some centres undefined) was “inactive”; that for `CC[C@@H](C)[C@H](N)C(=O)N1Cc2ccccc2C1` was “inactive”. For the compound `COc1cc(C2Oc3c(OC)cc(CCCO)cc3C2CO)ccc1O` (centres undefined), the Potency entry is “inactive”. The value for `C=C1C(OC(C)=O)C(=O)C2C(C)(C)C(O)CCC2(C)C1CC(OC(C)=O)/C(C)=C/COC(C)=O` (centres undefined) was “inactive”; that for `C/C(=C\CCC(C)C1CC(O)C2(C)C3CCC4C(C)(C)C(OC5OCC(O)C(O)C5O)CCC45CC35CC(O)C12C)C(=O)O` (centres undefined) was “inactive”. The value for `CC1C2=CC(=O)OC2(O)CC2C1CCC1C(C)(C)CCC(O)C21C` (centres undefined) was “inactive”. `CC(C)c1ccc2c(c1)C(=O)CC1C(C)(C(=O)O)CCCC21C` (centres undefined): the Potency result was “inactive”. The value for `CC1(C)[C@@H]2CC=C(CO[C@@H]3O[C@H](CO[C@@H]4OC[C@H](O)[C@H](O)[C@H]4O)[C@@H](O)[C@H](O)[C@H]3O)[C@H]1C2` was “inactive”; that for `COc1ccc(CCC(=O)O)c(O[C@@H]2O[C@H](CO)[C@@H](O)[C@H](O)[C@H]2O)c1` was “inactive”; that for `Cc1ccc(-n2nc(C(C)(C)C)cc2NC(=O)Nc2cc(COc3cccnc3)[nH]n2)cc1` was “inactive”. In the case of `C=CC(C)(O)CC/C=C(\C)COC1O[C@H](CO)[C@@H](O)[C@H](O)[C@H]1O` (some centres undefined) it was “inactive”; in that of `O=C(N[C@@H]1CC[C@@H](c2cccc(F)c2F)CN(CC(F)(F)F)C1=O)N1CCC(n2c(=O)[nH]c3ncccc32)CC1`, “inactive”; in that of `CN1C(=O)N(c2cc(Cl)cc(Cl)c2)C(=O)[C@@]1(C)Cc1ccc(Br)cc1`, “inactive”.
